Measured values reported in PubChem BioAssay (NCATS).
Where “and” joins values, the source holds several entries; their conditions need not be identical. Equal entries are not always repeated. A number with no mark means an inactive call. Results filed as inconclusive are left out. Where a call stands in place of a potency, no number is given. Calls of active or inactive are those of the source. Unless noted, the call rests on the fitted dose curve; in most records, active means well fitted curve in the direction sought with a large enough effect; inconclusive means small, poorly fitted or top-dose-only effect, or another doubt; inactive means no such curve, though single readings can be large; an effect the other way counts as inactive or inconclusive.

What was measured:
[1] = Cell Viability - MRC5 (AID 434; calls by dose curve;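 further: potency means the concentration at half of the fitted maximal effect; potency reflects cytotoxicity seen as loss of intracellular ATP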); conditions: MRC5 lung fibroblast viability, qHTS
Method in brief: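 MRC5 normal human lung fibroblasts, 1500 cells/well, exposed to compound for 40 hr at 37 C. Cellular ATP was read by CellTiter-Glo luminescence; data normalized to DMSO and 100 uM tamoxifen, with AC50 from Hill fits.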

[2] = MultiTox-Fluor Cytotoxicity Assay - LYMP1-003 - Dead Cells (AID 961); conditions: LYMP1-003 lymphoblastoid cells, dead-cell protease fluorescence; series mostly up to 92.2 µM; further: nearly all actives have a fitted effect of over 70% in size
Method in brief: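 Human lymphoblastoid LYMP1-003 cells (2500/well) were treated with compounds for 16 hr at 37 C in complete medium. Dead-cell protease release was read by bis-AAF-R110 fluorescence (Ex/Em 485/520). AC50 came from Hill fits, normalized to DMSO and 15 uM tetraoctylammonium bromide.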

[3] = MultiTox-Fluor Cytotoxicity Assay - LYMP1-003 - Live Cells (AID 962); conditions: LYMP1-003 lymphoblastoid cells, MultiTox-Fluor live-cell protease fluorescence; series mostly up to 92.2 µM;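 further: cytotoxic hits lower the live-cell protease signal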
Method in brief: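 LYMP1-003 human lymphoblastoid cells (2500/well) in complete medium were preincubated 5 hr at 37 C, then exposed to compounds for 16 hr at 37 C. Live-cell protease cleavage of GF-AFC read by fluorescence (Ex/Em 405/510); AC50 from Hill fits.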

[4] = Cell Viability - LYMP1-003 - Assay at 40 hr (AID 964); conditions: LYMP1-003 lymphoblastoid viability; series mostly up to 92.2 µM; further: nearly all actives have a fitted effect of over 60% in size
Method in brief: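 Human lymphoblastoid LYMP1-003 cells, 2500/well in complete medium, rested 5 hr at 37 C, then exposed to compounds for 40 hr at 37 C. Viability read as intracellular ATP by CellTiter-Glo luminescence; AC50 from Hill fits of concentration-response data.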

[5] = Cell Viability - LYMP2-011 (AID 969); conditions: LYMP2-011 lymphoblastoid cells viability; series mostly up to 92.2 µM; further: nearly all actives have a fitted effect of over 60% in size; further: potency means the concentration at half of the fitted maximal effect
Method in brief: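 Human lymphoblastoid cells (2500/well) were plated in complete medium, preincubated 5 hr at 37 C, then exposed to compounds for 24 hr at 37 C. Intracellular ATP was read by CellTiter-Glo luminescence, and AC50 came from Hill-equation concentration-response fits.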

[6] = Cell Viability - LYMP2-013 (AID 970); conditions: LYMP2-013 lymphoblastoid cells viability; series mostly up to 92.2 µM; further: nearly all actives have a fitted effect of over 55% in size; further: potency means the concentration at half of the fitted maximal effect
Method in brief: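 Human lymphoblastoid cells, 2500/well, were preincubated 5 hr at 37 C, then treated with compounds for 24 hr at 37 C in complete medium. Intracellular ATP was read by CellTiter-Glo luminescence; AC50 from Hill-equation fits of concentration-response data.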

[7] = Cell Viability - LYMP2-015 (AID 971); conditions: LYMP2-015 lymphoblastoid cell viability; series mostly up to 92.2 µM; further: nearly all actives have a fitted effect of over 55% in size; further: potency means the concentration at half of the fitted maximal effect
Method in brief: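 Human lymphoblastoid cells (2500/well) in complete medium were preincubated 5 hr at 37 C, then compound-treated 24 hr at 37 C. Intracellular ATP was read by CellTiter-Glo luminescence after 30 min at room temperature; AC50 came from Hill-equation concentration-response fits.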

[8] = Cell Viability - LYMP2-002 (AID 977); conditions: LYMP2-002 lymphoblastoid cell viability, qHTS; series mostly up to 92.2 µM
Method in brief: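 Human lymphoblastoid LYMP2-002 cells, 2500 per well, exposed to compounds for 24 h at 37 C in complete medium; viability read as intracellular ATP by CellTiter-Glo luminescence, AC50 from Hill fits.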

[9] = Cell Viability - LYMP2-010 (AID 981); conditions: LYMP2-010 lymphoblastoid cell viability, qHTS; series mostly up to 92.2 µM; further: nearly all actives have a fitted effect of over 55% in size; further: potency means the concentration at half of the fitted maximal effect
Method in brief: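 Human lymphoblastoid LYMP2-010 cells (2500/well) were preincubated 5 hr at 37 C, then exposed to compounds for 24 hr at 37 C in complete medium. Intracellular ATP was measured by CellTiter-Glo luminescence after 30 min at room temperature; AC50 from Hill-fitted concentration-response.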

[10] = Cell Viability - LYMP2-018 (AID 985); conditions: LYMP2-018 lymphoblastoid cells, viability (qHTS); series mostly up to 92.2 µM;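 further: compound exposure lasted 24 hr at 37 °C; nearly all actives have a fitted effect of over 50% in size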
Method in brief: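 Human lymphoblastoid cells (2500/well) were pre-incubated 5 hr at 37 C, then exposed to compounds for 24 hr at 37 C in complete medium. Viability was read as intracellular ATP by CellTiter-Glo luminescence; AC50 values came from Hill-equation fits.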

[11] = Cell Viability - LYMP2-022 (AID 987); conditions: LYMP2-022 lymphoblastoid cell viability; series mostly up to 92.2 µM; further: nearly all actives have a fitted effect of over 55% in size; further: potency means the concentration at half of the fitted maximal effect
Method in brief: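 Human lymphoblastoid cells, 2500/well, preincubated 5 hr at 37 C, then exposed to compounds over a concentration range for 24 hr at 37 C in complete medium. Viability read as intracellular ATP by CellTiter-Glo luminescence after 30 min at room temperature; AC50 from Hill fits.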

[12] = qHTS assay for small molecule antagonists of the retinoid-related orphan receptor gamma (ROR-gamma) signaling pathway - cell viability counter screen (AID 720652; active means well fitted curve in the direction sought with a large enough effect in the repeat runs; an effect the other way counts as inactive or inconclusive;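 further: CHO reporter cells with doxycycline-induced ROR-gamma expression; compound exposure lasted 16 hr before ATP read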); conditions: RORgamma reporter cell line viability counter screen; series mostly up to 92.2 µM
Method in brief: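 Counter screen in CHO cells carrying TET-inducible ROR-gamma and an ROR response element-luciferase reporter; cells plated 5 hr, compound pinned, doxycycline added, then 16 hr at 37 C. Viability read as intracellular ATP by CellTiter-Glo luminescence.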

[13] = qHTS assay for small molecule activators of the human pregnane X receptor (PXR) signaling pathway (AID 720659; call rule not given here); conditions: DPX-2 HepG2 CYP3A4-luciferase, 24 h; series mostly up to 92.3 µM
[14] = target: Mitogen-activated protein kinase 10 (Mus musculus) (UniProt Q61831); test: JNK3 AlphaScreen Assay (AID 530; active means well fitted curve in either direction with a large enough effect, not every such curve was filed as active;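 further: kinase came from lysate of stimulated human HepG2 cells; signal reports phosphorylation of biotinylated GST-cJun 1-79 at Ser73 with 10 µM ATP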); conditions: JNK3 lysate, c-Jun phosphorylation; series mostly up to 57.1 µM
Method in brief: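 qHTS format: compounds tested as titrations against IL-1beta/TNF-alpha-activated HepG2 lysate JNK3 with biotin-GST-cJun substrate and 10 uM ATP at room temperature. Loss of anti-phospho-cJun AlphaScreen signal indicates inhibition.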

[15] = Cell Viability - LYMP2-001 (AID 921); conditions: LYMP2-001 lymphoblastoid cell viability; series mostly up to 92.2 µM; further: nearly all actives have a fitted effect of over 70% in size
Method in brief: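 Cellular ATP loss read by luciferase luminescence after 24 h compound exposure at 37 C in complete medium. LYMP2-001 lymphoblastoid cells, 2500/well; qHTS concentration-response data fitted with Hill equation for AC50.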

[16] = MultiTox-Fluor Cytotoxicity Assay - LYMP1-001 - Live Cells (AID 947); conditions: LYMP1-001 lymphoblastoid cells, live-cell protease fluorescence viability; series mostly up to 92.2 µM
[17] = Cell Viability - LYMP2-021 (AID 974); conditions: LYMP2-021 lymphoblastoid cells viability; series mostly up to 92.2 µM; further: potency means the concentration at half of the fitted maximal effect
Method in brief: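 Human lymphoblastoid cells (2500/well) were preincubated 5 hr at 37 C, then exposed to compounds for 24 hr at 37 C in complete medium. Intracellular ATP was read by CellTiter-Glo luminescence; AC50 came from Hill-equation fits of concentration-response data.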

[18] = target: Vitamin D3 receptor (Homo sapiens) (UniProt P11473); test: qHTS assay for small molecule antagonists of vitamin D receptor signaling (AID 588541; calls by dose curve;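 further: receptor activated by calcitriol during compound treatment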); conditions: HEK293T VDR-UAS-bla, beta-lactamase ratio, antagonist mode; series mostly up to 76.7 µM
Method in brief: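 VDR-UAS-bla HEK293T cells in 2% charcoal-stripped FBS were stimulated with 1-alpha,25-dihydroxyvitamin D3 (3 nM final) plus compound for 16 h at 37 C. The beta-lactamase CCF4 readout was normalized to 50 nM agonist and DMSO, and Hill fits gave IC50.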

[19] = target: Vitamin D3 receptor (Homo sapiens) (UniProt P11473); test: qHTS assay for small molecule agonists of vitamin D receptor signaling (AID 588543; calls by dose curve); conditions: HEK293T VDR-UAS-bla, beta-lactamase ratio, 16 h; series mostly up to 76.8 µM
Method in brief: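 Agonist-mode beta-lactamase reporter: HEK293T VDR-UAS-bla cells in charcoal-stripped 2% FBS, compound series 16 h 37 C, CCF4 2 h RT. EC50 from Hill fit, scaled against DMSO and 50 nM calcitriol control.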

[20] = target: Thyroid hormone receptor beta (Homo sapiens) (UniProt P10828); test: qHTS assay for small molecule antagonists of thyroid hormone receptor beta signaling (AID 588547; active means well fitted inhibition curve with a large enough effect in the signal ratio, with a control signal flat, not every such curve was filed as active; the % refers to the signal ratio;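 further: cells stimulated with 0.4 nM T3 agonist during compound exposure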); conditions: TR-UAS-bla HEK293, beta-lactamase ratio, antagonist mode, 18 h
Method in brief: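 TR-UAS-bla GripTite HEK293 cells in 2% charcoal/dextran FBS medium; compounds 0.59 nM to 92 uM with T3 at 0.4nM final, 18 h at 37 C. Beta-lactamase read by CCF4 fluorescence (460/530 nm); Hill fits gave IC50 and efficacy.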

Chain of Thyroid hormone receptor beta (Homo sapiens) (P10828 whole entry, looked up): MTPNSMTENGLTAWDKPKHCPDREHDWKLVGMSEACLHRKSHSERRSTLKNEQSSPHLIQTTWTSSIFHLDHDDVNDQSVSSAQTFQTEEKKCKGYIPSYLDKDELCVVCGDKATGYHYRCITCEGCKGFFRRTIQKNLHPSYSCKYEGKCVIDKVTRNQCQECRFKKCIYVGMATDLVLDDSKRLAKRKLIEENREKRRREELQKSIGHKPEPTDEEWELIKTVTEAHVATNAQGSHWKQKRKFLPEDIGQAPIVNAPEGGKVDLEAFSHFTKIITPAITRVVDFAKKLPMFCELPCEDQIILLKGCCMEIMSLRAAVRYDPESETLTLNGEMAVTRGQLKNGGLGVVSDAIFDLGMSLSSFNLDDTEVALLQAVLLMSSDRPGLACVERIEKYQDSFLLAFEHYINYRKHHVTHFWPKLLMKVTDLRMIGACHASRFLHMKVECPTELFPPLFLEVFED
Chain of Vitamin D3 receptor (Homo sapiens) (P11473 whole entry, looked up): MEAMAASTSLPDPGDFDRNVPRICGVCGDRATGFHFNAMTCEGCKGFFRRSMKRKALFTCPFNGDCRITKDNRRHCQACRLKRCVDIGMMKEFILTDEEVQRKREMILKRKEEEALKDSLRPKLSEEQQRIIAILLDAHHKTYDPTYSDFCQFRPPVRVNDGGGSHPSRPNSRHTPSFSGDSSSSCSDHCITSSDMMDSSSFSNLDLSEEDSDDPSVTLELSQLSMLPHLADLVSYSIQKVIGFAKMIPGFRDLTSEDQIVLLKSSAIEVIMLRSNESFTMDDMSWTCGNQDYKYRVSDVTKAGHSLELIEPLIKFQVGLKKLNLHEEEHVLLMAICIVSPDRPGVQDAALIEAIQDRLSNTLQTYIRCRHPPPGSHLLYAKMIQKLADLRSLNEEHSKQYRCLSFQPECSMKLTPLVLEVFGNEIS

| Structure (SMILES) | Potency [1] | Potency [2] | outcome [3] | Potency [4] | Potency [5] | Potency [6] | Potency [7] | Potency [8] | Potency [9] | Potency [10] | Potency [11] | Potency [12] | outcome [13] | Potency [14] | Potency [15] | outcome [16] | Potency [17] | outcome [18] | outcome [19] | activity change % (negative = inhibition) [20] |
| --- | --- | --- | --- | --- | --- | --- | --- | --- | --- | --- | --- | --- | --- | --- | --- | --- | --- | --- | --- | --- |
| Nc1ccc(Oc2ccc(N)cc2)cc1 | > 92 µM | inactive | inactive | inactive | inactive | inactive | inactive | inactive | inactive | inactive | inactive | inactive | inactive |  |  |  |  |  |  |  |
| Oc1ccc(Cl)c(Cl)c1 | > 92 µM | inactive | inactive | inactive | inactive | inactive |  | inactive | inactive | inactive | inactive | inactive | inactive | inactive | inactive | inactive | inactive | inactive | inactive |  |
| N#C/C=C/C#N | > 92 µM | inactive |  | inactive | 39.8 µM (active) | 39.8 µM (active) | 50.1 µM (active) |  | 31.6 µM (active) |  | 15.8 µM (active) | inactive | inactive | inactive |  |  | 39.8 µM (active) |  | inactive | -13.1% |
| N#CCc1ccccc1 | > 92 µM | inactive | inactive | inactive | inactive |  | inactive | inactive | inactive | inactive |  | inactive | inactive | inactive | inactive | inactive |  | inactive |  | 23.1% |
| ClC(Cl)c1ccccc1 | > 92 µM |  | inactive |  | inactive | inactive | inactive |  |  | inactive |  | inactive | inactive | inactive | inactive | inactive | inactive | inactive | inactive |  |
| C=CCOCC1CO1 (configuration not stated) | > 92 µM | inactive | inactive | inactive | inactive | inactive |  | inactive | inactive |  | inactive | inactive | inactive | inactive |  | inactive | inactive | inactive | inactive |  |
| [C-]1=CC=CC1.[C-]1=CC=CC1.[Cl-].[Cl-].[Ti+4] |  | inactive |  |  |  |  |  |  |  |  |  |  |  | inactive |  | inactive |  |  | inactive |  |
| CCCCCCCCCCCOC(=O)c1ccccc1C(=O)OCCCCCCCCCCC | > 92 µM |  | inactive |  | inactive | inactive | inactive | inactive | inactive | inactive | inactive | inactive |  | inactive |  | inactive |  | inactive | inactive |  |
| Oc1cc(Cl)c(Cl)c(Cl)c1 |  | inactive | inactive | inactive |  |  |  |  |  | inactive |  |  | inactive | inactive | inactive | inactive |  | inactive | inactive |  |
| c1ccc(P(c2ccccc2)c2ccccc2)cc1 | > 92 µM |  | inactive | inactive | inactive | inactive |  | inactive | inactive | inactive | inactive | inactive |  |  | inactive | inactive | inactive | inactive | inactive | 5.79% |
| C=CC(=O)OCCO |  | inactive |  |  |  |  |  | inactive | 50.1 µM (active) |  |  |  | inactive | inactive |  | inactive |  | inactive | inactive | 12.5% |
| CN(C)c1ccc(N=Nc2ccccc2)cc1 | > 92 µM | inactive |  | inactive | inactive | inactive |  |  | inactive |  | inactive | inactive |  |  | inactive | inactive | inactive | inactive | inactive | -4.36% |
| CCCN(CCC)c1c([N+](=O)[O-])cc(C(F)(F)F)cc1[N+](=O)[O-] | > 92 µM |  | inactive | inactive |  |  | inactive | inactive | inactive | inactive | inactive | inactive |  |  | inactive |  |  | inactive | inactive | 9.18% and -4.26% |
| Cc1cc(C)cc(OP(=O)(Oc2cc(C)cc(C)c2)Oc2cc(C)cc(C)c2)c1 | > 92 µM |  | inactive | inactive | inactive | inactive | inactive | inactive | inactive | inactive | inactive |  |  |  | inactive | inactive | inactive | inactive | inactive | 2.87% |
| CC(C#N)CCC#N (configuration not stated) |  | inactive |  |  | inactive | inactive | inactive | inactive | inactive | inactive | inactive | inactive | inactive | inactive | inactive | inactive | inactive | inactive | inactive | 9.23% |
| Nc1c(Br)cc([N+](=O)[O-])cc1[N+](=O)[O-] | > 92 µM | inactive |  | inactive | inactive | inactive | inactive | inactive |  | inactive | inactive | inactive | inactive | inactive | inactive | inactive | inactive | inactive | inactive |  |
| [O-][Cl+2]([O-])O | > 92 µM |  | inactive | inactive | inactive |  | inactive | inactive | inactive | inactive | inactive | inactive | inactive |  | inactive | inactive |  | inactive | inactive |  |
| Nc1ccc([N+](=O)[O-])cc1N | > 92 µM | inactive | inactive |  | inactive | inactive | inactive | inactive |  |  | inactive | inactive |  | inactive | inactive | inactive | inactive | inactive | inactive | 8.39% and -11.3% |
